# Laboratory results published in publication PMC11006913.
# Residue numbers refer to the chain shown, from its start.
# Tests used:
# Test in all cases: PBM; 200 nM protein, PBS
# Conditions in all cases: dsDNA, one strand shown
# VENTX [1] = target: T1, VENTX (Homo sapiens, UniProt O95231 78-163, R121Q)
# T1 sequence: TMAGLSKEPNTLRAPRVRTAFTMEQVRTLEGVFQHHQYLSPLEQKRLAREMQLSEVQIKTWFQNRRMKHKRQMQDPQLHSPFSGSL
# VENTX [2] = target: T2, VENTX (Homo sapiens, UniProt O95231 78-163)
# T2 sequence: T1 sequence with Q44R
# VENTX [3] = target: T3, VENTX (Homo sapiens, UniProt O95231 78-163, Y115F)
# T3 sequence: T1 sequence with Y38F, Q44R
# HOXA2 [4] = target: HOXA2 (Homo sapiens, UniProt O43364 129-215, R185T)
# Chain of HOXA2 (Homo sapiens, UniProt O43364 129-215, R185T) (O43364 129-215 R185T): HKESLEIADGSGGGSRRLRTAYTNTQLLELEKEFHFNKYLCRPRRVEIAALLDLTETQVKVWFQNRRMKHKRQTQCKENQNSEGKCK
# HOXA2 [5] = target: HOXA2 (Homo sapiens, UniProt O43364 129-215, R185K)
# Chain of HOXA2 (Homo sapiens, UniProt O43364 129-215, R185K) (O43364 129-215 R185K): as the sequence (O43364 129-215 R185T) above, with T57K counted along it
# HOXA2 [6] = target: HOXA2 (Homo sapiens, UniProt O43364 129-215, Y150S)
# Chain of HOXA2 (Homo sapiens, UniProt O43364 129-215, Y150S) (O43364 129-215 Y150S): as the sequence (O43364 129-215 R185T) above, with Y22S, T57R counted along it
# HOXA2 [7] = target: HOXA2 (Homo sapiens, UniProt O43364 129-215)
# Chain of HOXA2 (Homo sapiens, UniProt O43364 129-215) (O43364 129-215): as the sequence (O43364 129-215 R185T) above, with T57R counted along it
# CRX = CRX (Homo sapiens, UniProt O43186 26-111, R41L)
# Chain of CRX (O43186 26-111 R41L): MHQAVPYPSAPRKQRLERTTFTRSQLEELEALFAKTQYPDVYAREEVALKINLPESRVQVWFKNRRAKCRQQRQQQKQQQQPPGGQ
# PAX4 [8] = target: T4, PAX4 (Homo sapiens, UniProt O43316 9-242, R200K)
# T4 sequence: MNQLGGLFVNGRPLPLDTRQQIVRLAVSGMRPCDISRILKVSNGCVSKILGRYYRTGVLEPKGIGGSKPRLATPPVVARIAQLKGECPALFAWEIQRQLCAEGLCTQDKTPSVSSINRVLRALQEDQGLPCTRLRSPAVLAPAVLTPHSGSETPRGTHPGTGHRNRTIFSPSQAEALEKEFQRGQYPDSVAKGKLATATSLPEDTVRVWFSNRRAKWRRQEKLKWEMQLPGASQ
# PAX4 [9] = target: T5, PAX4 (Homo sapiens, UniProt O43316 9-242)
# T5 sequence: T4 sequence with K192R
# PAX4 [10] = target: T6, PAX4 (Homo sapiens, UniProt O43316 9-242, R200Q)
# T6 sequence: T4 sequence with K192Q
# PAX4 [11] = target: T7, PAX4 (Homo sapiens, UniProt O43316 9-242, F177V)
# T7 sequence: T4 sequence with F169V, K192R
# PAX4 [12] = target: T8, PAX4 (Homo sapiens, UniProt O43316 9-242, F177Y)
# T8 sequence: T4 sequence with F169Y, K192R
# PAX4 [13] = target: T9, PAX4 (Homo sapiens, UniProt O43316 9-242, R227W)
# T9 sequence: T4 sequence with K192R, R219W
# NKX2-6 = target: T10, NKX2-6 (Homo sapiens, UniProt A6NCS4 118-204)
# T10 sequence: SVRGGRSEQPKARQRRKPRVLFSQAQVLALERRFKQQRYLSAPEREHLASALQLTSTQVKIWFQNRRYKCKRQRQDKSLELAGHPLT
# HOXB9 [14] = target: HOXB9 (Homo sapiens, UniProt P17482 171-250, T197M)
# Chain of HOXB9 (Homo sapiens, UniProt P17482 171-250, T197M) (P17482 171-250 T197M): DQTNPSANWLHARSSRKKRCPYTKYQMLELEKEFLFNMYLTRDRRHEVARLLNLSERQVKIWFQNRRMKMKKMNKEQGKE
# HOXC9 [15] = target: HOXC9 (Homo sapiens, UniProt P31274 178-260, K195R)
# Chain of HOXC9 (Homo sapiens, UniProt P31274 178-260, K195R) (P31274 178-260 K195R): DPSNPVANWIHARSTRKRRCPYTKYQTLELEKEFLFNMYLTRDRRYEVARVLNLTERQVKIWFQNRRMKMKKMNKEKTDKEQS
# HOXA7 [16] = target: HOXA7 (Homo sapiens, UniProt P31268 116-202)
# Chain of HOXA7 (Homo sapiens, UniProt P31268 116-202) (P31268 116-202): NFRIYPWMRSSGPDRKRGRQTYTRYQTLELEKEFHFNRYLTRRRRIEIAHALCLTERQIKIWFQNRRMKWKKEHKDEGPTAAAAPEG
# PRRX1 [17] = target: PRRX1 (Homo sapiens, UniProt P54821 80-166, F113S)
# Chain of PRRX1 (Homo sapiens, UniProt P54821 80-166, F113S) (P54821 80-166 F113S): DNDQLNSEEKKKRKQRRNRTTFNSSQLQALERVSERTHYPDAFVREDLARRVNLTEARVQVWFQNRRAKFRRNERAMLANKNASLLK
# HOXB6 [18] = target: HOXB6 (Homo sapiens, UniProt P17509 132-218, K202E)
# Chain of HOXB6 (Homo sapiens, UniProt P17509 132-218, K202E) (P17509 132-218 K202E): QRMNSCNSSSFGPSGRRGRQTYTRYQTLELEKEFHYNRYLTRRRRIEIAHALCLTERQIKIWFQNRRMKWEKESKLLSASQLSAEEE
# HOXC10 [19] = target: HOXC10 (Homo sapiens, UniProt Q9NYD6 254-340, K271E)
# Chain of HOXC10 (Homo sapiens, UniProt Q9NYD6 254-340, K271E) (Q9NYD6 254-340 K271E): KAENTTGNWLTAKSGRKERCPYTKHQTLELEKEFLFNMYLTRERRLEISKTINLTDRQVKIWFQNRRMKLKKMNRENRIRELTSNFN
# HOXC9 [20] = target: HOXC9 (Homo sapiens, UniProt P31274 178-260, R222W)
# Chain of HOXC9 (Homo sapiens, UniProt P31274 178-260, R222W) (P31274 178-260 R222W): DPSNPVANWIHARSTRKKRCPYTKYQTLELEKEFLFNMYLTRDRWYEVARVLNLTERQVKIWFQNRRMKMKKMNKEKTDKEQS
# HESX1 = HESX1 (Homo sapiens, UniProt Q9UBX0 95-180, F115L)
# Chain of HESX1 (Q9UBX0 95-180 F115L): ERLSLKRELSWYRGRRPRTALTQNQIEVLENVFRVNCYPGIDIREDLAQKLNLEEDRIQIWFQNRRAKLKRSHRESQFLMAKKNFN
# HOXA7 [21] = target: HOXA7 (Homo sapiens, UniProt P31268 116-202, W177C)
# Chain of HOXA7 (Homo sapiens, UniProt P31268 116-202, W177C) (P31268 116-202 W177C): as the sequence (P31268 116-202) above, with W62C counted along it
# HOXA4 = HOXA4 (Homo sapiens, UniProt Q00056 201-287, W262F)
# Chain of HOXA4 (Q00056 201-287 W262F): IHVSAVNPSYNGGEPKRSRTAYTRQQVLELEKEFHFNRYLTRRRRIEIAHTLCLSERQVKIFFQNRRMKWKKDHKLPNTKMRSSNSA
# PRRX1 [22] = target: PRRX1 (Homo sapiens, UniProt P54821 80-166)
# Chain of PRRX1 (Homo sapiens, UniProt P54821 80-166) (P54821 80-166): as the sequence (P54821 80-166 F113S) above, with S34F counted along it
# HOXB6 [23] = target: HOXB6 (Homo sapiens, UniProt P17509 132-218)
# Chain of HOXB6 (Homo sapiens, UniProt P17509 132-218) (P17509 132-218): as the sequence (P17509 132-218 K202E) above, with E71K counted along it
# HOXC10 [24] = target: HOXC10 (Homo sapiens, UniProt Q9NYD6 254-340)
# Chain of HOXC10 (Homo sapiens, UniProt Q9NYD6 254-340) (Q9NYD6 254-340): as the sequence (Q9NYD6 254-340 K271E) above, with E18K counted along it
# HOXB9 [25] = target: HOXB9 (Homo sapiens, UniProt P17482 171-250)
# Chain of HOXB9 (Homo sapiens, UniProt P17482 171-250) (P17482 171-250): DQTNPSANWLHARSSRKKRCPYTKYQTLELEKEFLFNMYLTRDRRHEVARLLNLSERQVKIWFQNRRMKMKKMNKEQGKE
# HOXC9 [26] = target: HOXC9 (Homo sapiens, UniProt P31274 178-260)
# Chain of HOXC9 (Homo sapiens, UniProt P31274 178-260) (P31274 178-260): as the sequence (P31274 178-260 R222W) above, with W45R counted along it
# HOXD13 [27] = target: HOXD13 (Homo sapiens, UniProt P35453 263-343, T313R)
# Chain of HOXD13 (Homo sapiens, UniProt P35453 263-343, T313R) (P35453 263-343 T313R): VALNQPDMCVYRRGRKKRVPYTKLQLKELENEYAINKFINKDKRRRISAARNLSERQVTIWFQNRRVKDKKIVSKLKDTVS
# HOXC9 [28] = target: HOXC9 (Homo sapiens, UniProt P31274 178-260, R193K)
# Chain of HOXC9 (Homo sapiens, UniProt P31274 178-260, R193K) (P31274 178-260 R193K): as the sequence (P31274 178-260 R222W) above, with R16K, W45R counted along it
# HOXD13 [29] = target: HOXD13 (Homo sapiens, UniProt P35453 263-343)
# Chain of HOXD13 (Homo sapiens, UniProt P35453 263-343) (P35453 263-343): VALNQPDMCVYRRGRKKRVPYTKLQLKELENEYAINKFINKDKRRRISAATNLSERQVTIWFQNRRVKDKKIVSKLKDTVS
# HOXD13 [30] = target: HOXD13 (Homo sapiens, UniProt P35453 263-343, T313A)
# Chain of HOXD13 (Homo sapiens, UniProt P35453 263-343, T313A) (P35453 263-343 T313A): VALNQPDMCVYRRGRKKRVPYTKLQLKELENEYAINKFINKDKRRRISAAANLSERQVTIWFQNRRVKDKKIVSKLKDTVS
# HOXB9 [31] = target: HOXB9 (Homo sapiens, UniProt P17482 171-250, R186Q)
# Chain of HOXB9 (Homo sapiens, UniProt P17482 171-250, R186Q) (P17482 171-250 R186Q): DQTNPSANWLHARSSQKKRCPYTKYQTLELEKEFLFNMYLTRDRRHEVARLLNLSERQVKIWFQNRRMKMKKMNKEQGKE
sequence,measurement,setting,value
GCGGCCCC,binding signal,VENTX [1],"8.15 upbm affinity estimate (log intensity, higher = more binding, comparable within an allelic series)"
same,binding signal,VENTX [2],"8.27 upbm affinity estimate (log intensity, higher = more binding, comparable within an allelic series)"
same,binding signal,VENTX [3],"8.25 upbm affinity estimate (log intensity, higher = more binding, comparable within an allelic series)"
same,binding signal,HOXA2 [4],"6.96 upbm affinity estimate (log intensity, higher = more binding, comparable within an allelic series)"
same,binding signal,HOXA2 [5],"9.93 upbm affinity estimate (log intensity, higher = more binding, comparable within an allelic series)"
same,binding signal,HOXA2 [6],"10.3 upbm affinity estimate (log intensity, higher = more binding, comparable within an allelic series)"
same,binding signal,HOXA2 [7],"7.15 upbm affinity estimate (log intensity, higher = more binding, comparable within an allelic series)"
CCGATTAG,binding signal,VENTX [1],"11.6 upbm affinity estimate (log intensity, higher = more binding, comparable within an allelic series)"
same,binding signal,VENTX [2],"12.9 upbm affinity estimate (log intensity, higher = more binding, comparable within an allelic series)"
same,binding signal,VENTX [3],"11.6 upbm affinity estimate (log intensity, higher = more binding, comparable within an allelic series)"
same,binding signal,CRX,"11.4 upbm affinity estimate (log intensity, higher = more binding, comparable within an allelic series)"
TAATGCGA,binding signal,VENTX [1],"10.2 upbm affinity estimate (log intensity, higher = more binding, comparable within an allelic series)"
same,binding signal,PAX4 [8],"11.7 upbm affinity estimate (log intensity, higher = more binding, comparable within an allelic series)"
same,binding signal,PAX4 [9],"12.1 upbm affinity estimate (log intensity, higher = more binding, comparable within an allelic series)"
same,binding signal,PAX4 [10],"11.4 upbm affinity estimate (log intensity, higher = more binding, comparable within an allelic series)"
same,binding signal,PAX4 [11],"10.4 upbm affinity estimate (log intensity, higher = more binding, comparable within an allelic series)"
same,binding signal,PAX4 [12],"10.9 upbm affinity estimate (log intensity, higher = more binding, comparable within an allelic series)"
same,binding signal,PAX4 [13],"10.9 upbm affinity estimate (log intensity, higher = more binding, comparable within an allelic series)"
same,binding signal,CRX,"10.6 upbm affinity estimate (log intensity, higher = more binding, comparable within an allelic series)"
ACGATTAT,binding signal,VENTX [1],"10.5 upbm affinity estimate (log intensity, higher = more binding, comparable within an allelic series)"
same,binding signal,NKX2-6,"10.7 upbm affinity estimate (log intensity, higher = more binding, comparable within an allelic series)"
ATTATAAT,binding signal,HOXB9 [14],"10.2 upbm affinity estimate (log intensity, higher = more binding, comparable within an allelic series)"
same,binding signal,HOXC9 [15],"12.5 upbm affinity estimate (log intensity, higher = more binding, comparable within an allelic series)"
same,binding signal,HOXA7 [16],"11.3 upbm affinity estimate (log intensity, higher = more binding, comparable within an allelic series)"
same,binding signal,PAX4 [8],"11.8 upbm affinity estimate (log intensity, higher = more binding, comparable within an allelic series)"
same,binding signal,PRRX1 [17],"11.3 upbm affinity estimate (log intensity, higher = more binding, comparable within an allelic series)"
same,binding signal,PAX4 [9],"12.2 upbm affinity estimate (log intensity, higher = more binding, comparable within an allelic series)"
same,binding signal,HOXB6 [18],"10.1 upbm affinity estimate (log intensity, higher = more binding, comparable within an allelic series)"
same,binding signal,PAX4 [10],"12 upbm affinity estimate (log intensity, higher = more binding, comparable within an allelic series)"
same,binding signal,PAX4 [11],"10.8 upbm affinity estimate (log intensity, higher = more binding, comparable within an allelic series)"
same,binding signal,HOXC10 [19],"11.8 upbm affinity estimate (log intensity, higher = more binding, comparable within an allelic series)"
same,binding signal,PAX4 [12],"11.1 upbm affinity estimate (log intensity, higher = more binding, comparable within an allelic series)"
same,binding signal,HOXC9 [20],"11.1 upbm affinity estimate (log intensity, higher = more binding, comparable within an allelic series)"
same,binding signal,HESX1,"7.83 upbm affinity estimate (log intensity, higher = more binding, comparable within an allelic series)"
same,binding signal,PAX4 [13],"11 upbm affinity estimate (log intensity, higher = more binding, comparable within an allelic series)"
same,binding signal,HOXA7 [21],"8.94 upbm affinity estimate (log intensity, higher = more binding, comparable within an allelic series)"
same,binding signal,HOXA4,"11.4 upbm affinity estimate (log intensity, higher = more binding, comparable within an allelic series)"
same,binding signal,PRRX1 [22],"13.3 upbm affinity estimate (log intensity, higher = more binding, comparable within an allelic series)"
same,binding signal,HOXB6 [23],"11.8 upbm affinity estimate (log intensity, higher = more binding, comparable within an allelic series)"
CCCATAAA,binding signal,HOXB9 [14],"9.63 upbm affinity estimate (log intensity, higher = more binding, comparable within an allelic series)"
same,binding signal,HOXC9 [15],"12.8 upbm affinity estimate (log intensity, higher = more binding, comparable within an allelic series)"
same,binding signal,HOXA7 [16],"10.4 upbm affinity estimate (log intensity, higher = more binding, comparable within an allelic series)"
same,binding signal,HOXC10 [24],"12.5 upbm affinity estimate (log intensity, higher = more binding, comparable within an allelic series)"
same,binding signal,HOXB9 [25],"12.2 upbm affinity estimate (log intensity, higher = more binding, comparable within an allelic series)"
same,binding signal,HOXC9 [26],"13 upbm affinity estimate (log intensity, higher = more binding, comparable within an allelic series)"
same,binding signal,HOXD13 [27],"11 upbm affinity estimate (log intensity, higher = more binding, comparable within an allelic series)"
same,binding signal,HOXC9 [28],"12.8 upbm affinity estimate (log intensity, higher = more binding, comparable within an allelic series)"
same,binding signal,HOXD13 [29],"12.3 upbm affinity estimate (log intensity, higher = more binding, comparable within an allelic series)"
same,binding signal,HOXC10 [19],"11.9 upbm affinity estimate (log intensity, higher = more binding, comparable within an allelic series)"
same,binding signal,HOXD13 [30],"12 upbm affinity estimate (log intensity, higher = more binding, comparable within an allelic series)"
same,binding signal,HOXB9 [31],"12 upbm affinity estimate (log intensity, higher = more binding, comparable within an allelic series)"
same,binding signal,HOXC9 [20],"11.2 upbm affinity estimate (log intensity, higher = more binding, comparable within an allelic series)"
same,binding signal,HOXA7 [21],"8.63 upbm affinity estimate (log intensity, higher = more binding, comparable within an allelic series)"
